We go through 97 molecules from PubChem BioAssay AID463190 (Sanford-Burnham Center for Chemical Genomics, 2010).

Among all 330,000 compounds or so, about 7,300 (2.2%) were called active.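 How the source made its calls: active means inhibition of at least 40%; inactive means the rest.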 For the sample, actives were picked, then their nearest neighbours and some compounds at random.

This assay can be described thus: growth inhibition of tim10-1 ts yeast – luminescence, uHTS, primary screen (AID 463190).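 Further: mutant grown at 25 °C; 0% = DMSO wells with yeast and 100% = wells holding no yeast.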 Conditions: S. cerevisiae tim10-1 ts strain growth, BacTiter-Glo, 24 h; at 20 µM; active compounds read high.
For `COc1ccc(/C=C2\SC(=O)N(CCC(=O)NC3CCS(=O)(=O)C3)C2=O)cc1` (configuration not stated), the inhibition (as a rule, the relative decrease from the control value, in per cent) is -0.597% (inactive). Consider `C[C@H](CO)N1C[C@H](C)[C@@H](CN(C)C(=O)Nc2ccc3c(c2)OCO3)Oc2c(cccc2N(C)C)C1=O`, for which the inhibition is 12.3% (inactive). In the case of `OC(COCCC12CC3CC(CC(C3)C1)C2)CN1CCCCC1` (configuration not stated), the inhibition was 4.4% (inactive). The same measure for `O=C(CSc1nnc(-c2cccs2)n1Cc1ccco1)c1ccc2c(c1)OCO2`: -3.98% (inactive). The same measure for `Clc1ccc(Nc2ccc3ccccc3n2)cc1`: 54.1% (active); for `O=C(COc1ccccc1)Nc1ccc(F)cc1`: 12.1% (inactive). In the case of `S=C(NCCCc1ccccc1)Nc1ccc(Br)cc1`, the inhibition was 64.1% (active). `O=C1c2ccccc2C(=O)c2c1cccc2N1CCN(Cc2ccccc2)CC1`: the inhibition is 49.4% (active).

Regarding `CSc1ccc(S(=O)(=O)NC2CCCCC2)cc1`, the inhibition is 45.6% (active). Turning to `N/C(=N\OC(=O)CCc1ccccc1)c1ccc(Cl)cc1`, the inhibition is 65.2% (active). Regarding `N/C(Cc1ccc([N+](=O)[O-])cc1)=N\OC(=O)C1CCCCC1`, the inhibition was 61.6% (active). In the case of `Cc1ccc(CSCC(N)C(=O)O)cc1` (configuration not stated), the inhibition is 13.8% (inactive).

Turning to `COc1ccc(NC(=O)NCCN2CCN(c3ccc(C)cc3)CC2)c(Cl)c1`, the inhibition is -2.17% (inactive). For `Cc1ccc2nc(-c3ccc(Br)cc3)cn2c1`, the inhibition was -3.32% (inactive). For the molecule `COc1cc(/C=N/NC(=O)c2ccc(N3CCCC3=O)cc2)ccc1O`, the inhibition is 13.5% (inactive). In the case of `COc1ccc(CNC(=O)C(C)NCc2ccccc2Cl)cc1` (configuration not stated), the inhibition was 21.6% (inactive). `CCc1nc2nc(C)c(NS(=O)(=O)c3ccc4c(c3)CCCC4)c(=O)n2[nH]1`: the inhibition was -10.4% (inactive). For `Cn1cccc1C(C#N)c1ccccc1C#N` (configuration not stated), the inhibition is 10.1% (inactive). The same measure for `COc1ccc(-n2c(=O)[nH]c3cc(C(=O)NCCc4ccc(OC)c(OC)c4)ccc3c2=O)c(OC)c1`: 7.83% (inactive).

Take `COc1ccccc1CNS(=O)(=O)c1ccc2c(c1)NC(=O)CS2`: the inhibition is -7.01% (inactive). For `Oc1c(CN2CCCC2)cc(COCc2ccccc2)c2cccnc12`, the inhibition was 14.6% (inactive). In the case of `CCn1nccc1C(=O)Nc1ccc(S(=O)(=O)NC23CC4CC(CC(C4)C2)C3)cc1`, the inhibition is 26.7% (inactive). Take `COc1ccc(NC(=O)c2ccccc2[N+](=O)[O-])cc1OC`: the inhibition is 15.9% (inactive). The same measure for `C/C=C(/C)C(=O)O[C@@H]1c2cc3c(c4c2[C@@]2(CO4)C(=O)C(OC)=C(OC)C=C2C[C@@H](C)[C@H]1C)OCO3`: 13.3% (inactive). Regarding `COCCCn1c(SCc2cccc(OC)c2)nc2cc(OC)c(OC)cc2c1=N`, the inhibition was 28.6% (inactive). As for `Cc1[nH]n(-c2ccc([N+](=O)[O-])cc2)c(=O)c1C=NCCN1CCN(C(=O)c2ccccc2F)CC1`, the inhibition is 42.3% (active). In the case of `COc1ccc2c(c1)C(NS(=O)(=O)OCC(Cl)(Cl)Cl)CCC2` (configuration not stated), the inhibition is 45.1% (active).

As to `CCCCCCC(O)(CCN1CCCCC1)c1ccccc1` (configuration not stated), the inhibition is 7.54% (inactive). The same measure for `Cn1c2ccccc2c(=O)c2c(O)cccc21`: 6.4% (inactive); for `COc1ccc(C(=O)c2c3ccc([N+](=O)[O-])cc3[n+]([O-])n2CCCN)cc1`: 1.86% (inactive).

Consider `O=C(CC1NCCc2ccccc21)Nc1cccc(Cl)c1` (configuration not stated), for which the inhibition is 34.9% (inactive). For `O=C1Oc2ccccc2C(=O)/C1=C/c1ccccc1O`, the inhibition is 62.2% (active).

On to `Cc1cccc(OCC(O)Cn2c(N3CCCCC3)nc3c2c(=O)[nH]c(=O)n3C)c1` (configuration not stated), for which the inhibition is 12.9% (inactive). The same measure for `c1ccc(-c2cn3c(n2)CCc2ccc4cccnc4c2-3)cc1`: 42% (active); for `CC(Oc1cccc(NC(=O)c2cccs2)c1)C(=O)c1ccccc1` (configuration not stated): 27.6% (inactive). Regarding `CN(C)CCN(C(=O)C1CCCCC1)c1nc2cc3c(cc2s1)OCO3`, the inhibition was 16.1% (inactive).

Consider `CC1=C(C(N)=O)C(c2ccc(F)cc2)n2nc(CCCO)nc2N1` (configuration not stated), for which the inhibition is 15.6% (inactive).

As to `Cc1cccc(C2c3[nH]c4ccccc4c3CCN2C(=O)c2cc(-c3cccn3C)n[nH]2)n1` (configuration not stated), the inhibition was 44% (active). For the molecule `Cc1cc(C(=O)NNC(=S)Nc2ccccc2C)cs1`, the inhibition was 24% (inactive). Turning to `O=C(CCCC(=O)N(CC(=O)NC1CCCC1)Cc1ccccc1Cl)Nc1ccccn1`, the inhibition is 14.9% (inactive). As for `Cc1ccc(C)c(N2CCN(C(=O)CCCCn3c(=O)[nH]c4ccccc4c3=O)CC2)c1`, the inhibition is 40.7% (active). In the case of `COc1cc(CN2CCC(n3nccc3NC(=O)CCCc3ccccc3)CC2)ccc1O`, the inhibition was 25.4% (inactive). In the case of `Cc1ccc(N2CCN(C(=O)c3cccs3)CC2)c(C)c1`, the inhibition was -6.62% (inactive). As for `Cc1ccc(N2C(=O)C3C4C=CC(CC4)C3C2=O)cc1Br` (configuration not stated), the inhibition was 6.71% (inactive).

Take `Cc1ccc(C(=O)COc2cccc(NC(=O)c3ccco3)c2)cc1`: the inhibition was 40.3% (active). The same measure for `Cc1ccc(C2=NN(C(=O)COc3ncnc4ccccc34)C(c3ccco3)C2)cc1` (configuration not stated): -2.47% (inactive); for `O=C1CSC2=NCN(c3ccccc3)CN12`: -4.56% (inactive); for `CCOC(=O)c1[nH]cnc1C(=O)Nc1ccccc1C`: 11.6% (inactive).

For the molecule `CC(C)(CCl)C(=O)Nc1ccc(Sc2ccc(F)cc2)cc1`, the inhibition was 53.5% (active). As to `CCc1ccccc1NC1c2ccccc2C(=O)N1c1cccnc1` (configuration not stated), the inhibition is 36.7% (inactive). Regarding `CCOc1ccc(C2/C(=C(/O)c3ccc4c(c3)CC(C)O4)C(=O)C(=O)N2CCCn2ccnc2)cc1` (configuration not stated), the inhibition is -3.88% (inactive).

In the case of `COc1ccccc1-c1cnn2c(N3CCOCC3)cc(C)nc12`, the inhibition was 4.69% (inactive). Regarding `N/C(=N\OC(=O)/C=C/c1ccccc1)c1ccc(Br)cc1`, the inhibition is 25.9% (inactive). The same measure for `Cc1cccc(NC(=S)Nc2ccc(Cl)c(Cl)c2)c1`: 49.9% (active); for `C=Cn1c(C(=O)O)ccc1-c1ccc(OC)cc1`: 4.85% (inactive); for `O=S(=O)(O)CCN1CCOCC1`: 6.54% (inactive). Consider `N#Cc1ccc(CSc2ncccn2)cc1`, for which the inhibition is -2.68% (inactive). As to `CC(C)NC(=O)/C(C#N)=C\c1ccc(N(C)C)c(Br)c1`, the inhibition was 53.6% (active). The same measure for `CC(=O)Nc1ccc(Sc2ccccc2C(=O)N2CCCC2)cn1`: 7.35% (inactive); for `O=C(O)c1cccc2c1C(=O)N(C1CCCC1)C2`: 8.44% (inactive). Consider `C/C(=N\OC(=O)c1ccccc1)c1c(C)nc2cc(C)ccn12`, for which the inhibition was 5.99% (inactive). The same measure for `CCOC(=O)c1ccc(N2C(=O)CC(N3CCC(C(=O)OCC)CC3)C2=O)cc1` (configuration not stated): 43.8% (active); for `CC(=O)c1ccccc1OCc1ccc(C(=O)c2ccccc2)cc1`: 9.55% (inactive). In the case of `FC(F)(F)c1cccc(-c2cc3ccccc3nc2N2CCCC2)c1`, the inhibition was -16.8% (inactive).

`COc1ccc(OCC(=O)Nc2ccc(NC(=O)c3ccco3)c(C)c2)cc1`: the inhibition was -11.8% (inactive).

Take `C[C@@H](NC(=O)[C@@H]1Cc2ccccc2CN1)C(=O)NC1CCCC1`: the inhibition was 5.23% (inactive). The same measure for `CCN(CC)S(=O)(=O)c1cc(C(=O)Nc2cc(S(=O)(=O)N3CCOCC3)ccc2N2CCCC2)ccc1F`: 3.43% (inactive); for `COc1ccc(N2CCN(Cc3ccc(Br)s3)CC2)cc1`: 19.9% (inactive). In the case of `Cc1cc(NC(=O)CSc2nc(C(C)C)nc3sc4c(c23)CCC(C)C4)no1` (configuration not stated), the inhibition is 4.7% (inactive). Turning to `COc1c(C(=O)N2CCCC2)ccc2ccccc12`, the inhibition was 6% (inactive).

Regarding `COc1ccc(Cc2nnc(NC(=O)c3cc(OC)c(OC)c(OC)c3)s2)cc1OC`, the inhibition was 8.1% (inactive).

Regarding `CCOc1ccc(C(CC(=O)O)NC(=O)Cc2ccccc2)cc1OC` (configuration not stated), the inhibition was -13.2% (inactive). As to `O=C(NC1(C(F)(F)F)NC(=O)N(C2CCCCC2)C1=O)c1ccco1` (configuration not stated), the inhibition is 9.83% (inactive). On to `N#C/C(=C\c1cccnc1)C(=O)Nc1ccc(SC(F)F)cc1`, for which the inhibition is 52.5% (active). With `Cc1cc2c(=O)n(C)c(SCC(=O)c3cc4ccccc4o3)nc2s1`, the inhibition is 29.9% (inactive). The same measure for `CC(C)c1ccc(NC2CCCN(C(=O)c3ccncc3)C2)cc1` (configuration not stated): 8.48% (inactive); for `C[N+]1(CC(O)COc2ccccc2)CCN(C(=O)c2ccc([N+](=O)[O-])cc2)CC1` (configuration not stated): -0.233% (inactive); for `Cc1cccc(C(=O)NCC(=O)OCC(=O)N2CC3(C)CC2CC(C)(C)C3)c1` (configuration not stated): 15.2% (inactive). As to `Cn1cc(/C=C/C(=O)N2CCCC(C(=O)c3ccc(C(F)(F)F)cc3)C2)cn1` (configuration not stated), the inhibition is 24.9% (inactive). Regarding `Cc1ccc(NC(=O)COC(=O)CCc2nc3ccccc3n2-c2ccccc2)c(C)c1`, the inhibition was 10.3% (inactive). The same measure for `CCC1CCCCN1S(=O)(=O)Cc1ccccc1Cl` (configuration not stated): 25.3% (inactive); for `COc1ccc(CN2CC(C(=O)NCCc3ccc(Cl)cc3)CC2=O)cc1` (configuration not stated): -2.13% (inactive); for `CCN1CCN(c2ccc(NC(=O)c3cnccn3)cc2)CC1`: 4.72% (inactive).

In the case of `CCC(=O)Nc1nc2ccccc2n1Cc1ccccc1C`, the inhibition is 40.8% (active). Take `COc1ccc(-n2c(SCC(=O)OC(C)C)nnc2-c2ccccn2)cc1`: the inhibition was 34.2% (inactive). The same measure for `CCOC(=O)c1cnc(SCc2nc(N)nc(Nc3ccc(OC)cc3)n2)nc1N`: 17.6% (inactive); for `CCC(C)NCCOCCOc1ccc(Br)cc1C` (configuration not stated): -4.38% (inactive). As to `COC(=O)c1cc(OCC(=O)NC2CCCc3ccccc32)cc(C(=O)OC)c1` (configuration not stated), the inhibition was 11.9% (inactive). With `Cc1cc2nc(-c3ccc(NC(=O)c4cccnc4)cc3)oc2cc1C`, the inhibition is 12.5% (inactive). Consider `Cc1ccc(-c2csc(NC(=O)Cn3[nH]c(=O)c4ccccc4c3=O)n2)cc1`, for which the inhibition was 31.6% (inactive).

Regarding `Cc1nn(Cc2ccc(F)cc2)c(C)c1NC(=O)c1cccnc1Cl`, the inhibition was -0.56% (inactive). For the molecule `COC(C(=O)NCc1ccccc1C)c1ccccc1` (configuration not stated), the inhibition is -2.01% (inactive). Turning to `CNC(=O)/C(C#N)=C/c1c(F)cccc1Cl`, the inhibition is 55.4% (active).

Turning to `O=C(Nc1ccc2c(c1)OCO2)C1CC1(Cl)Cl` (configuration not stated), the inhibition is -5.38% (inactive). On to `CCOC(=O)C1CCN(C(=O)COc2cccc3ccccc23)CC1`, for which the inhibition was 6.37% (inactive).

`COc1ccc2nc(C)cc(Nc3cccc(C(=O)O)c3)c2c1`: the inhibition was -1.42% (inactive). Regarding `CSc1ccc(S(=O)(=O)NCc2ccc(Cl)cc2)cc1`, the inhibition was 44.8% (active).
